For 36 compounds, Potency results are on record in PubChem BioAssay (NCATS).

Inconclusive results are not listed. A call without a number means that no potency is given here. The source made the active and inactive calls. Calls come from the whole dose curve; as a rule, active = well fitted inhibition curve with a large enough effect; inconclusive = small, poorly fitted or top-dose-only effect, or effect the other way; inactive = flat fitted curve, though single readings scatter.

Sequence of ATP-dependent 6-phosphofructokinase (Trypanosoma brucei brucei) (O15648 whole entry, looked up): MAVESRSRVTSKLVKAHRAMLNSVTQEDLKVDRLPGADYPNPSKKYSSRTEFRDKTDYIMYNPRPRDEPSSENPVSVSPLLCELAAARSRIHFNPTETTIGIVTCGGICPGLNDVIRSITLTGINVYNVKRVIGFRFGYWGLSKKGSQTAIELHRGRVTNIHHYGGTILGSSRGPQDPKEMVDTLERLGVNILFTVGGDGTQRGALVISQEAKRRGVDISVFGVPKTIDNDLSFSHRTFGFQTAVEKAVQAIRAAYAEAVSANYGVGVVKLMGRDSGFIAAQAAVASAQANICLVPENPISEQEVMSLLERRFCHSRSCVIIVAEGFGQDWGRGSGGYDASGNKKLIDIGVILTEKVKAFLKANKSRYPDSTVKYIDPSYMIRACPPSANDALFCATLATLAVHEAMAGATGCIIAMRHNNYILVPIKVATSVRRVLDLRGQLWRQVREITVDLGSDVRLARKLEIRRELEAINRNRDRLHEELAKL

This experiment deals with ATP-dependent 6-phosphofructokinase (Trypanosoma brucei brucei) (UniProt O15648). Description: qHTS Assay to Find Inhibitors of T. brucei phosphofructokinase: hit validation (AID 492961).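 Note: luminescence reports ADP formed as PFK phosphorylates fructose-6-phosphate with ATP.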 The conditions noted are these: T. brucei PFK, ADP-Glo luminescence; series mostly up to 51.4 µM. In short, it runs like this:
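Compounds titrated; %activity normalized to 0x and 1x enzyme controls, curve-fitted. Readout: ADP-Glo luminescence after 45 min room-temperature reaction of 1.25 nM PFK, 0.1 mM ATP, 0.5 mM F6P, pH 8.0.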
For `CC(C)Nc1cccnc1N1CCN(C(=O)c2cc3cc(NS(C)(=O)=O)ccc3[nH]2)CC1`, the Potency entry is “inactive”.

With `CN1CCC[C@@H]1CCO[C@](C)(c1ccccc1)c1ccc(Cl)cc1`, the Potency result is “inactive”.

Consider `NC(=O)C1(N2CCCCC2)CCN(CCCC(=O)c2ccc(F)cc2)CC1`, for which the Potency entry was “inactive”.

As for `CCCCCCCCCCCCCCCC(=O)O`, the Potency entry is “inactive”.

Regarding `CCc1ccc(C(=O)C(C)CN2CCCCC2)cc1` (stereo unspecified), the Potency result was “inactive”.

Turning to `COc1cc(C(=O)N2CCCCCCC2)cc(OC)c1OC`, the Potency entry was “inactive”.

For `CC(C)CCCC(C)N` (stereo unspecified), the Potency entry is “inactive”.

Take `CN(C)CCOC(c1ccc(Cl)cc1)c1ccccn1` (stereo unspecified): the Potency entry is “inactive”.

In the case of `C#C[C@]1(OC(C)=O)CC[C@H]2[C@@H]3CCC4=C/C(=N/O)CC[C@@H]4[C@H]3CC[C@@]21CC`, the Potency result was “inactive”.

As to `O=C(Nc1ncc([N+](=O)[O-])s1)c1cccs1`, the Potency entry is “inactive”.

As for `COC(=O)C(c1ccccc1Cl)N1CCc2sccc2C1` (stereo unspecified), the Potency entry is “inactive”.

Consider `O=C1C(=O)c2ccccc2C(O)=C1C1CCC(c2ccc(Cl)cc2)CC1` (stereo unspecified), for which the Potency result is “inactive”.

Consider `NCCNC(=O)c1ccc(Cl)cn1`, for which the Potency result was “inactive”.

As for `CCCCCCCCCCCCOCCOCCOCCOCCOCCOCCOCCOCCOCCO`, the Potency result was “inactive”.

`COc1cc(C)nc(-n2nc(C)cc2OC)n1`: the Potency entry was “inactive”.

In the case of `CC(=O)O[C@]1(C(C)=O)CC[C@H]2[C@@H]3C=C(Cl)C4=CC(=O)CC[C@]4(C)[C@H]3CC[C@@]21C`, the Potency result was “inactive”.

Regarding `CCCCCCCCOc1ccc(C(=O)c2ccccc2)c(O)c1`, the Potency entry is “inactive”.

With `CC(=O)Nc1ncc([N+](=O)[O-])s1`, the Potency result is “inactive”.

For the compound `O=C(O)c1ccc(S(=O)(=O)N(Cl)Cl)cc1`, the Potency entry was “inactive”.

On to `NC1CCN(c2nc3c(cc2F)c(=O)c(C(=O)O)cn3-c2ccc(F)cc2F)C1` (stereo unspecified), for which the Potency entry was “inactive”.

Turning to `NC(=S)N/N=C/c1cccnc1`, the Potency result was “inactive”.

As to `CN1CCC(OC(c2ccccc2)c2ccccc2)CC1`, the Potency entry is “inactive”.

As to `CC1(COc2ccc(CC3SC(=O)NC3=O)cc2)CCCCC1` (stereo unspecified), the Potency entry was “inactive”.

As for `CN1CCN(c2c(F)cc3c(=O)c(C(=O)O)cn4c3c2SCC4)CC1`, the Potency entry was “inactive”.

Turning to `CCOC(=O)Nc1ccc2c(c1)N(C(=O)CCN1CCOCC1)c1ccccc1S2`, the Potency result was “inactive”.

In the case of `CNCCc1ccccn1`, the Potency result was “inactive”.

Turning to `Cn1c(=O)c2[nH]c(Br)nc2n(C)c1=O`, the Potency entry is “inactive”.

With `Cc1c[nH]c2ccccc12`, the Potency result is “inactive”.

Consider `O=C(O)Cc1csc(-c2ccc(Cl)cc2)n1`, for which the Potency result was “inactive”.

As to `NS(=O)(=O)Cc1noc2ccccc12`, the Potency entry is “inactive”.

As to `NC(=O)c1ccccc1O`, the Potency result is “inactive”.

As for `c1ccc(-c2nc[nH]c2-c2ccccc2)cc1`, the Potency entry was “inactive”.

As for `O=C(Oc1cccc2cccnc12)c1ccccc1`, the Potency entry was “inactive”.

Consider `CC(=O)Nc1ccc(CC(=O)O)cc1`, for which the Potency result is “inactive”.

As to `CC(=O)NCCCCCC(=O)O`, the Potency entry is “inactive”.

As to `CCCCC(CC)COC(=O)c1ccc(N(C)C)cc1` (stereo unspecified), the Potency result was “inactive”.
